Several values for one entry are separate records, joined by “and”; a condition that tells them apart may be missing. Identical values can stand only once. Among all 340,000 compounds or so, about 12,000 (3.5%) were called active. Another 18% or so got no clear call; they are omitted. The call rests on the fitted dose curve; in most records, active means well fitted inhibition curve with a large enough effect; inconclusive means small, poorly fitted or top-dose-only effect, or another doubt; inactive means no such curve, though single readings can be large or run the other way. Many of the other results were omitted from the sample, so actives are more common in it than they were. More than one record can exist for a structure, and the calls need not agree.
experiment: qHTS Assay for Inhibitors of Hepatitis C Virus (HCV); details: Huh7.5.1 HCVcc-Cre infection, luciferase reporter, 44 h; series mostly up to 41.8 µM; activity change, negative = inhibition: at the top concentration
Procedure, shortened: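 HCVcc-Cre virus at an moi near 0.5 was added right after compound to cells cultured 4 h from seeding (1,000 cells/well). Luciferase activity was determined 44 h later, 15 min after substrate addition at RT.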
On the % scale 0 is the no-effect control and ±100 the full control effect; potency means the concentration at half of the fitted maximal effect.

Row | Compound | activity change, negative = inhibition | Potency
1 | CCCCNC(=O)C(C)N(CCN(C)C)C(=O)CCCCCN1C(=O)NC(c2ccc(Cl)cc2)C(C(=O)OCc2ccccc2)=C1C (centres undefined) | – | 11.2 µM (active)
2 | CC1(C)C[C@H]2C3=CCC4[C@@]5(C)CC[C@H](O)[C@](C)(CO)C5CC[C@@]4(C)[C@]3(C)C[C@@H](O)[C@@]2(CO)[C@@H](O)[C@@H]1O (some centres undefined) | 8.47% (inactive) | –
3 | CCn1c(/C=N/NC(=O)c2ccc(OC)cc2)nc2ccccc21 | – | 17.8 µM (active)
4 | COc1ccc(/C=N/Nc2ncnc3sc4c(c23)CCCC4)cc1O | – | 11.2 µM (active)
5 | COc1ccc(Cl)cc1C=CC=NNC(=O)c1ccncc1 | -12.9% (inactive) | –
6 | CC(=O)c1cccc(CN2CCC(CO)(Cc3ccccc3)CC2)c1 | -1.38% (inactive) | –
7 | Cc1ccc2c(c1)C1CN(C)CCC1N2C(=S)Nc1ccc(Cl)cc1Cl (centres undefined) | – | 14.1 µM (active)
8 | CCCCC(C(=O)OCC(=O)c1ccc(OC)cc1)N1C(=O)c2ccccc2C1=O (centres undefined) | -29.6% (inactive) | –
9 | CC(=O)N(C)c1ccc(NC(=O)Nc2cccc3ccccc23)cc1 | – | 12.6 µM (active)
10 | CCOC(=O)C1CCN(CC(=O)Nc2ccc(OC)c(S(=O)(=O)N3CCCCC3)c2)CC1 | 6.66% (inactive) | –
11 | Cc1ccc(-c2csc(NC(=O)C3=COCCO3)n2)cc1C | – | 7.94 µM (active)
12 | Cc1c(CN2CC[C@@H](N3CCN(c4ccccn4)CC3)[C@H](O)C2)[nH]c2ccc(F)cc12 | -28.5% (inactive) | –
13 | O=C(NCC1CCCO1)c1cc2c(s1)CCCC2 (centres undefined) | -18.7% (inactive) | –
14 | COc1ccc(S(=O)(=O)N2CCCCC2)cc1NC(=O)C1CC(=O)N(c2ccc3c(c2)OCCO3)C1 (centres undefined) | -11.2% (inactive) | –
15 | Cc1ccsc1C(=O)OCC(=O)NCCc1ccccc1 | -13.2% (inactive) | –
16 | Brc1ccc(CN2CC[C@H]3C=CCc4cccc(c43)C2)cc1 | -12.9% (inactive) | –
17 | COc1cc2ccccc2cc1C(=O)N(CCN(C)C)c1nc2c(F)cccc2s1 | – | 14.1 µM (active)
18 | CCOC(=O)c1csc(NC(=O)c2ccc(S(=O)(=O)N3CCCC3)cc2)n1 | -8.37% (inactive) | –
19 | COc1cc(CC(=O)NCc2cccs2)cc(OC)c1OC | 14.3% (inactive) | –
20 | CC(CCN1CCN=C1N(C)C)c1ccccc1 (centres undefined) | -8.02% (inactive) | –
21 | Cc1nc(-c2ccc(F)cc2)c(CC(=O)N(C)CC(=O)Nc2c(C)cccc2C)s1 | 5.17% (inactive) | –
22 | C#CCOCCOCCOCCNc1nc(N2CCN(C(=O)CCCCCCCCCCNC(=O)[C@H](CCCCN)n3cc(C)nn3)CC2)nc(N2CCN(C(=O)CCCCCCCCCCNC(=O)[C@H](CO)n3cc(CCCSC)nn3)CC2)n1 | 12.2% (inactive) | –
23 | COc1ccccc1N(CC(=O)N/N=C(\C)c1ccccc1O)S(=O)(=O)c1ccc(C)cc1 | – | 10 µM (active)

Row | Compound | activity change, negative = inhibition | Potency
24 | Cc1ccc(-c2nn(-c3ccc(F)cc3)cc2C(=O)NCC(c2cccs2)N2CCOCC2)cc1 (centres undefined) | -26.8% (inactive) | –
25 | COc1ccc(C(=O)O)cc1S(=O)(=O)NC1CCN(Cc2ccccc2)CC1 | 19.7% (inactive) | –
26 | Cc1ccc(S(=O)(=O)N(C)C)cc1NC(=O)C1Cc2ccccc2CN1C(=O)c1ccco1 (centres undefined) | 6.19% (inactive) | –
27 | COc1cc(F)c(C2=CC(=O)CC(C)(C)C2)cc1F | 0.584% (inactive) | –
28 | CC(C)CN(C(=O)CSc1ncnc2sccc12)C1CCS(=O)(=O)C1 (centres undefined) | 8.24% (inactive) | –
29 | Cc1ccc2c(c1)C1CN(C)CCC1N2C(=O)c1ccccc1NS(=O)(=O)c1ccc(F)cc1C (centres undefined) | 6.03% (inactive) | –
30 | O=S(=O)(Nc1cc(Cl)ccc1N1CCOCC1)c1ccccc1Cl | -5.1% (inactive) | –
31 | Cc1ccc(-n2c(SCC(=O)N3c4ccccc4Sc4ccccc43)nnc2-c2ccncc2)cc1 | 7.58% (inactive) | –
32 | COc1ccc(OCc2cccc(C(=O)N3CCCC3)c2)cc1 | -19.1% (inactive) | –
33 | O=C(CN1CCN(C2CCS(=O)(=O)C2)CC1)N1N=C(c2ccc(Cl)cc2)CC1c1ccco1 (centres undefined) | -27.2% (inactive) | –
34 | CCOc1ncccc1C(=O)Nc1ccc2c(c1)OCCO2 | -22.9% (inactive) | –
35 | COc1ccc(OCC(=O)Nc2ccc(NC(=O)c3ccco3)c(C)c2)cc1 | 9.3% (inactive) | –
36 | CCn1cc(/C=C2/SC(=S)NC2=O)c(C)n1 | -23.4% (inactive) | –
37 | CCN(CC)CCNC(=O)c1cc(S(C)(=O)=O)ccc1OC | – | inactive and 35.5 µM (active)
38 | COc1ccccc1OCc1ccc(C(=O)N2CCN(C)CC2)o1 | 10.2% (inactive) | –
39 | Cc1ccc2nc(-c3ccncc3)cc(C(=O)Nc3ccncc3)c2c1 | 5.09% (inactive) | –
40 | O=c1oc2ccccc2c(=O)c2ccccc12 | -4.58% (inactive) | –
41 | O=[N+]([O-])c1cc(C(F)(F)F)ccc1NCCc1ccncc1 | -0.741% (inactive) | –
42 | Cc1[nH]c2ccccc2c1C(=O)C(C)Sc1nnc(C2CC2)o1 (centres undefined) | 8.19% (inactive) | –
43 | Cc1nn(-c2ncccn2)c2c1C(=O)CC(C)(C)C2Br (centres undefined) | -27.1% (inactive) | –
44 | CC(=O)Nc1ccc(NC(=O)C(C)OC(=O)c2ccccc2C(=O)c2ccc(Cl)c([N+](=O)[O-])c2)cc1 (centres undefined) | – | 11.2 µM (active)
45 | COc1ccc(S(=O)(=O)N2CCN(CC(=O)N3CCOCC3)CC2)cc1OC | 1.25% (inactive) | –
46 | O=C(CC1SCCNC1=O)Nc1ccc(Cl)c(Cl)c1 (centres undefined) | 13.4% (inactive) | –

Row | Compound | activity change, negative = inhibition | Potency
47 | CCOC(=O)c1c(NC(=S)NC)sc2c1CCCC2 | -8.22% (inactive) | –
48 | CCOC(=O)c1sc(=NC(=O)c2ccc(Br)cc2)n(C)c1C | 23.1% (inactive) | –
49 | O=C1CSc2ccc(C(=O)NCc3ccccn3)cc2N1 | 28.3% (inactive) | –
50 | COc1ccc(Cl)cc1NC(=O)COc1ccc2c(c1)OCO2 | -5.11% (inactive) | –
51 | CC(=O)Nc1ccc(-c2cn3cccnc3n2)cc1 | 7.55% (inactive) | –
52 | CCC1(C)Cc2c(sc3nnn(CC(=O)Nc4ccc(Cl)cc4)c(=O)c23)CO1 (centres undefined) | – | 11.2 µM (active)
53 | O=C(CSc1n[nH]c(-c2cccs2)n1)N1CCCCC1 | -15% (inactive) | –
54 | C=CC[n+]1c(-c2ccc(C)cc2)csc1NNC(=O)Nc1ccccc1 | – | 5.62 µM (active)
55 | CCN(CC)C(=O)c1nc[nH]c1C(=O)N(C)Cc1ccccc1 | 15.3% (inactive) | –
56 | Brc1ccc2nc(N3CCCC3)sc2c1 | – | 11.2 µM (active)
57 | Cc1csc(=O)n1CC(=O)Nc1ccc(S(C)(=O)=O)cc1 | 1.13% (inactive) | –
58 | CC(OC(=O)/C=C/c1ccccc1)C(=O)Nc1ccc(C(N)=O)cc1 (centres undefined) | 17.8% (inactive) | –
59 | O=C(COC(=O)c1n[nH]c2ccccc12)Nc1ccccc1Br | -0.82% (inactive) | –
60 | CCCCN1C(=O)C(=O)N(CC(=O)Nc2cccc(C(C)=O)c2)C1=O | 11.1% (inactive) | –
61 | COc1ccccc1CNC(=O)COC(=O)c1sc(C)nc1C | 8.83% (inactive) | –
62 | S=C(Nc1ccc(Cl)cc1Cl)N1CCCC1 | 9.86% (inactive) | –
63 | COc1ccc(CNCCc2ccc3c(c2)OCO3)c(OC)c1OC | 13.6% (inactive) | –
64 | CN(C)C(=O)CCc1ccc2c3c([nH]c2c1)[C@]1(CCC2CCCC2)[C@@H](C(=O)N2CCOCC2)C[C@H](CC(=O)NCc2ccco2)C(=O)N1CC3 | 11% [at 8.37 µM] (inactive) | –
65 | CC1(C)Cc2ccccc2-c2[nH]c(=S)[nH]c(=O)c21 | 25.9% (inactive) | –
66 | CCC(C)C1(C2CCCC2)NC(=O)NC1=O (centres undefined) | 5.9% (inactive) | –
67 | Cc1ccccc1SCC(=O)OCC(=O)N1CC(=O)Nc2ccccc21 | 7.25% (inactive) | –
68 | COc1cccc(CSc2nc3nc(C)cc(C)n3n2)c1 | -14.8% (inactive) | –
69 | O=C(O)Cc1ccc(NC(=O)Nc2cccc3ccccc23)cc1 | 6.08% (inactive) | –

Source: PubChem BioAssay AID651820 (National Center for Advancing Translational Sciences (NCATS), 2012)
